According to publication PMC8384837, “Expanding the binding specificity for RNA recognition by a PUF domain”:

Columns and labels:
Test in all cases: yeast three-hybrid, YBZ-1, SC-Leu-His + 0.5 mM 3-AT, 4 days
Conditions in all cases: tags: N-Gal4 AD-HA kept; label: inside an RPR1-promoter hybrid RNA with tandem MS2 sites; ssRNA
PUM1 PUF domain R3-LWD = PUM1 PUF domain R3-LWD (Homo sapiens, UniProt Q14671 828-1176, C935L;R936W;Q939D)
Procedure, shortened: (§1)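 Matching RNA elements and Pumilio-1 PUF domain libraries, randomized at the three base-contacting residues of every repeat, were co-expressed from a centromeric plasmid in strain YBZ-1 (LexA–MS2 coat fusion, HIS3 reporter). The repeat regions were PCR-amplified and Illumina-sequenced from cells grown four days on SC-Leu (input) or SC-Leu-His + 0.5 mM 3-AT (selection). The interaction score is the log change in variant frequency from input to selection. It is computed in log2, with a pseudocount of 1 for absent variants.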

PUM1 PUF domain R3-FQC = PUM1 PUF domain R3-FQC (Homo sapiens, UniProt Q14671 828-1176, C935F;R936Q;Q939C)
PUM1 PUF domain R3-FQC, sequence (Q14671 828-1176 C935F/R936Q/Q939C): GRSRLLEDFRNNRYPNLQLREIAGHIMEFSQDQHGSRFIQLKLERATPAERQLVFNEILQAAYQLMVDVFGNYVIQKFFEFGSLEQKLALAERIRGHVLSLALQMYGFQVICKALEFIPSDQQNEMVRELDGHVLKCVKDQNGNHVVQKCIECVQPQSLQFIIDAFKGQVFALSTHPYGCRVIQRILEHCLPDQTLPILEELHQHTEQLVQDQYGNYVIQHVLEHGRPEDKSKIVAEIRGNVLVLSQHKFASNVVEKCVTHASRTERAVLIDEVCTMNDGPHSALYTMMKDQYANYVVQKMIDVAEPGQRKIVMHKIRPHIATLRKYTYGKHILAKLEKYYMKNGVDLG
Procedure, shortened: as §1

PUM1 PUF domain R3-PWA = PUM1 PUF domain R3-PWA (Homo sapiens, UniProt Q14671 828-1176, C935P;R936W;Q939A)
PUM1 PUF domain R3-PWA, sequence (Q14671 828-1176 C935P/R936W/Q939A): as the sequence (Q14671 828-1176 C935F/R936Q/Q939C) above, with F108P, Q109W, C112A counted along it
Procedure, shortened: as §1

PUM1 PUF domain R3-FSN = PUM1 PUF domain R3-FSN (Homo sapiens, UniProt Q14671 828-1176, C935F;R936S;Q939N)
Procedure, shortened: as §1

PUM1 PUF domain R7-RCR = PUM1 PUF domain R7-RCR (Homo sapiens, UniProt Q14671 828-1176, S1079R;N1080C;E1083R)
Procedure, shortened: as §1

PUM1 PUF domain R1-QYK = PUM1 PUF domain R1-QYK (Homo sapiens, UniProt Q14671 828-1176, S863Q;R864Y;Q867K)
PUM1 PUF domain R1-QYK, sequence (Q14671 828-1176 S863Q/R864Y/Q867K): as the sequence (Q14671 828-1176 C935F/R936Q/Q939C) above, with S36Q, R37Y, Q40K, F108C, Q109R, C112Q counted along it
Procedure, shortened: as §1

PUM1 PUF domain R1-RSQ = PUM1 PUF domain R1-RSQ (Homo sapiens, UniProt Q14671 828-1176, S863R;R864S)
Procedure, shortened: as §1

PUM1 PUF domain R1-SWR = PUM1 PUF domain R1-SWR (Homo sapiens, UniProt Q14671 828-1176, R864W;Q867R)
Procedure, shortened: as §1

PUM1 PUF domain R4-AMA = PUM1 PUF domain R4-AMA (Homo sapiens, UniProt Q14671 828-1176, N971A;H972M;Q975A)
PUM1 PUF domain R4-AMA, sequence (Q14671 828-1176 N971A/H972M/Q975A): as the sequence (Q14671 828-1176 C935F/R936Q/Q939C) above, with F108C, Q109R, C112Q, N144A, H145M, Q148A counted along it
Procedure, shortened: as §1

PUM1 PUF domain R4-FNH = PUM1 PUF domain R4-FNH (Homo sapiens, UniProt Q14671 828-1176, N971F;H972N;Q975H)
PUM1 PUF domain R4-FNH, sequence (Q14671 828-1176 N971F/H972N/Q975H): as the sequence (Q14671 828-1176 C935F/R936Q/Q939C) above, with F108C, Q109R, C112Q, N144F, H145N, Q148H counted along it
Procedure, shortened: as §1

PUM1 PUF domain R4-LNC = PUM1 PUF domain R4-LNC (Homo sapiens, UniProt Q14671 828-1176, N971L;H972N;Q975C)
Procedure, shortened: as §1

PUM1 PUF domain R8-QWK = PUM1 PUF domain R8-QWK (Homo sapiens, UniProt Q14671 828-1176, N1122Q;Y1123W;Q1126K)
Procedure, shortened: as §1

PUM1 PUF domain R3-RPV = PUM1 PUF domain R3-RPV (Homo sapiens, UniProt Q14671 828-1176, C935R;R936P;Q939V)
PUM1 PUF domain R3-RPV, sequence (Q14671 828-1176 C935R/R936P/Q939V): as the sequence (Q14671 828-1176 C935F/R936Q/Q939C) above, with F108R, Q109P, C112V counted along it
Procedure, shortened: as §1

PUM1 PUF domain R3-RMW = PUM1 PUF domain R3-RMW (Homo sapiens, UniProt Q14671 828-1176, C935R;R936M;Q939W)
Procedure, shortened: as §1

PUM1 PUF domain R8-KWC = PUM1 PUF domain R8-KWC (Homo sapiens, UniProt Q14671 828-1176, N1122K;Y1123W;Q1126C)
PUM1 PUF domain R8-KWC, sequence (Q14671 828-1176 N1122K/Y1123W/Q1126C): as the sequence (Q14671 828-1176 C935F/R936Q/Q939C) above, with F108C, Q109R, C112Q, N295K, Y296W, Q299C counted along it
Procedure, shortened: as §1

PUM1 PUF domain R8-HFT = PUM1 PUF domain R8-HFT (Homo sapiens, UniProt Q14671 828-1176, N1122H;Y1123F;Q1126T)
Procedure, shortened: as §1

PUM1 PUF domain R5-KRM = PUM1 PUF domain R5-KRM (Homo sapiens, UniProt Q14671 828-1176, C1007K;Q1011M)
PUM1 PUF domain R5-KRM, sequence (Q14671 828-1176 C1007K/Q1011M): as the sequence (Q14671 828-1176 C935F/R936Q/Q939C) above, with F108C, Q109R, C112Q, C180K, Q184M counted along it
Procedure, shortened: as §1

PUM1 PUF domain R6-LWT = molecular target: T1, PUM1 PUF domain R6-LWT (Homo sapiens, UniProt Q14671 828-1176, N1043L;Y1044W;Q1047T)
T1 sequence: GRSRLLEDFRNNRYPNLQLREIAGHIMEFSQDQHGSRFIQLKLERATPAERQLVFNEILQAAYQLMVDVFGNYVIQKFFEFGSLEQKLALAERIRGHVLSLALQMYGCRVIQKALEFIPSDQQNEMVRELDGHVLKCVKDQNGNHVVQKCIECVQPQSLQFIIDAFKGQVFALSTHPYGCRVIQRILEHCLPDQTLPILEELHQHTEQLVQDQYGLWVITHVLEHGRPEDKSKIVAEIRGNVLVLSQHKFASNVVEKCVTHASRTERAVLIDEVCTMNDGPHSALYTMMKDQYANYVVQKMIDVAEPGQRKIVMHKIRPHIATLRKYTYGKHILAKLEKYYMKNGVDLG
Procedure, shortened: as §1

PUM1 PUF domain R5-ARK = PUM1 PUF domain R5-ARK (Homo sapiens, UniProt Q14671 828-1176, C1007A;Q1011K)
Procedure, shortened: as §1

PUM1 PUF domain R5-SNS = PUM1 PUF domain R5-SNS (Homo sapiens, UniProt Q14671 828-1176, C1007S;R1008N;Q1011S)
PUM1 PUF domain R5-SNS, sequence (Q14671 828-1176 C1007S/R1008N/Q1011S): as the sequence (Q14671 828-1176 C935F/R936Q/Q939C) above, with F108C, Q109R, C112Q, C180S, R181N, Q184S counted along it
Procedure, shortened: as §1

PUM1 PUF domain R3-LWD, sequence (Q14671 828-1176 C935L/R936W/Q939D): as the sequence (Q14671 828-1176 C935F/R936Q/Q939C) above, with F108L, Q109W, C112D counted along it

GGCUAGAACUAGUGGAUCCCCCGGCGCCCGGCGGCUCGAGCCCGGGUAAGUGUAAGUAGUCUGCAUGCCGCCGGGCGCCAUGCCUGCAGGUCGACUCUAGAAAACAUG
binding signal (PUM1 PUF domain R3-LWD): 4.02 log2 enrichment (interaction score)
binding signal (PUM1 PUF domain R3-FQC): 3.36 log2 enrichment (interaction score)
binding signal (PUM1 PUF domain R3-PWA): 0.42 log2 enrichment (interaction score)
binding signal (PUM1 PUF domain R3-FSN): 2.79 log2 enrichment (interaction score)

GGCUAGAACUAGUGGAUCCCCCGGCGCCCGGCGGCUCGAGCCCGGGUAAGUUUAAAUAGUCUGCAUGCCGCCGGGCGCCAUGCCUGCAGGUCGACUCUAGAAAACAUG
binding signal (PUM1 PUF domain R7-RCR): 5.68 log2 enrichment (interaction score)

GGCUAGAACUAGUGGAUCCCCCGGCGCCCGGCGGCUCGAGCCCGGGUAAGUGUAAAUCGUCUGCAUGCCGCCGGGCGCCAUGCCUGCAGGUCGACUCUAGAAAACAUG
binding signal (PUM1 PUF domain R1-QYK): 6.38 log2 enrichment (interaction score)
binding signal (PUM1 PUF domain R1-RSQ): 4.74 log2 enrichment (interaction score)
binding signal (PUM1 PUF domain R1-SWR): 3.04 log2 enrichment (interaction score)

GGCUAGAACUAGUGGAUCCCCCGGCGCCCGGCGGCUCGAGCCCGGGUAAGUGUAUAUAGUCUGCAUGCCGCCGGGCGCCAUGCCUGCAGGUCGACUCUAGAAAACAUG
binding signal (PUM1 PUF domain R4-AMA): 2.78 log2 enrichment (interaction score)
binding signal (PUM1 PUF domain R4-FNH): 5.93 log2 enrichment (interaction score)
binding signal (PUM1 PUF domain R4-LNC): 2.66 log2 enrichment (interaction score)

GGCUAGAACUAGUGGAUCCCCCGGCGCCCGGCGGCUCGAGCCCGGGUAAGGGUAAAUAGUCUGCAUGCCGCCGGGCGCCAUGCCUGCAGGUCGACUCUAGAAAACAUG
binding signal (PUM1 PUF domain R8-QWK): 3.09 log2 enrichment (interaction score)

GGCUAGAACUAGUGGAUCCCCCGGCGCCCGGCGGCUCGAGCCCGGGUAAGUGUAAUUAGUCUGCAUGCCGCCGGGCGCCAUGCCUGCAGGUCGACUCUAGAAAACAUG
binding signal (PUM1 PUF domain R3-LWD): 1.73 log2 enrichment (interaction score)
binding signal (PUM1 PUF domain R3-RPV): 2.55 log2 enrichment (interaction score)
binding signal (PUM1 PUF domain R3-PWA): 2.19 log2 enrichment (interaction score)
binding signal (PUM1 PUF domain R3-RMW): 2.28 log2 enrichment (interaction score)

GGCUAGAACUAGUGGAUCCCCCGGCGCCCGGCGGCUCGAGCCCGGGUAAGCGUAAAUAGUCUGCAUGCCGCCGGGCGCCAUGCCUGCAGGUCGACUCUAGAAAACAUG
binding signal (PUM1 PUF domain R8-KWC): 4.87 log2 enrichment (interaction score)
binding signal (PUM1 PUF domain R8-HFT): 3.48 log2 enrichment (interaction score)

GGCUAGAACUAGUGGAUCCCCCGGCGCCCGGCGGCUCGAGCCCGGGUAAGUGUAAAUAGUCUGCAUGCCGCCGGGCGCCAUGCCUGCAGGUCGACUCUAGAAAACAUG
binding signal (PUM1 PUF domain R4-AMA): 2.2 log2 enrichment (interaction score)
binding signal (PUM1 PUF domain R5-KRM): 2.19 log2 enrichment (interaction score)
binding signal (PUM1 PUF domain R3-PWA): 4.48 log2 enrichment (interaction score)
binding signal (PUM1 PUF domain R8-QWK): 2.09 log2 enrichment (interaction score)
binding signal (PUM1 PUF domain R6-LWT): 6.06 log2 enrichment (interaction score)

GGCUAGAACUAGUGGAUCCCCCGGCGCCCGGCGGCUCGAGCCCGGGUAAGUGUACAUAGUCUGCAUGCCGCCGGGCGCCAUGCCUGCAGGUCGACUCUAGAAAACAUG
binding signal (PUM1 PUF domain R4-AMA): 1.77 log2 enrichment (interaction score)

GGCUAGAACUAGUGGAUCCCCCGGCGCCCGGCGGCUCGAGCCCGGGUAAGUGUCAAUAGUCUGCAUGCCGCCGGGCGCCAUGCCUGCAGGUCGACUCUAGAAAACAUG
binding signal (PUM1 PUF domain R5-ARK): 0.39 log2 enrichment (interaction score)

GGCUAGAACUAGUGGAUCCCCCGGCGCCCGGCGGCUCGAGCCCGGGUAAGUGAAAAUAGUCUGCAUGCCGCCGGGCGCCAUGCCUGCAGGUCGACUCUAGAAAACAUG
binding signal (PUM1 PUF domain R6-LWT): 2.9 log2 enrichment (interaction score)

GGCUAGAACUAGUGGAUCCCCCGGCGCCCGGCGGCUCGAGCCCGGGUAAGUCUAAAUAGUCUGCAUGCCGCCGGGCGCCAUGCCUGCAGGUCGACUCUAGAAAACAUG
binding signal (PUM1 PUF domain R7-RCR): 4.6 log2 enrichment (interaction score)

GGCUAGAACUAGUGGAUCCCCCGGCGCCCGGCGGCUCGAGCCCGGGUAAGUGUAAAUUGUCUGCAUGCCGCCGGGCGCCAUGCCUGCAGGUCGACUCUAGAAAACAUG
binding signal (PUM1 PUF domain R1-RSQ): 5.08 log2 enrichment (interaction score)
binding signal (PUM1 PUF domain R1-SWR): 0.84 log2 enrichment (interaction score)

GGCUAGAACUAGUGGAUCCCCCGGCGCCCGGCGGCUCGAGCCCGGGUAAGUGUUAAUAGUCUGCAUGCCGCCGGGCGCCAUGCCUGCAGGUCGACUCUAGAAAACAUG
binding signal (PUM1 PUF domain R5-SNS): 3.23 log2 enrichment (interaction score)
binding signal (PUM1 PUF domain R5-KRM): 3.73 log2 enrichment (interaction score)
binding signal (PUM1 PUF domain R5-ARK): 3.13 log2 enrichment (interaction score)
